Paper PMC11062922 (Nature Chemical Biology, 2023)
Read-outs that look alike come from different tables or passages of the source.

Tests used:
Parameters in all cases: species or system human, MV4-11 + K-562 + COLO205 + SK-N-BE2 + OVCAR-8
PIK3C3 = conditions: read-out: apparent Kd, n = 1
PIK3CA = conditions: read-out: apparent Kd, n = 1
PIK3CB = conditions: read-out: apparent Kd, n = 1
TESK1 = conditions: read-out: apparent Kd, compound concentrations: 100 nM and 1000 nM (sheet 'Samples'), n = 1
ROCK1 = conditions: read-out: apparent Kd; compound concentrations:100 nM and 1000 nM (sheet 'Samples'); n = 1
ROCK2 = conditions: read-out: apparent Kd; compound concentrations:100 nM and 1000 nM (sheet 'Samples'); n = 1
[1] = compound concentrations:100 nM and 1000 nM (sheet 'Samples')
[2] = compound concentrations: 100 nM and 1000 nM (sheet 'Samples'), CATDS: 1

Compound: Nc1ncc(-c2ccc3nccc(-c4ccncc4)c3c2)cc1S(=O)(=O)N1CCCCC1 [GSK1693850A]
- potency estimated from few doses (PIK3C3; compound concentrations: 100 nM and 1000 nM (sheet 'Samples'), CATDS: 6.5868178094699706E-2): 1120 nM
- potency estimated from few doses (PIK3CA; compound concentrations: 100 nM and 1000 nM (sheet 'Samples'), CATDS: 0.402374173970307): 6.74 nM
- potency estimated from few doses (PIK3CB; compound concentrations: 100 nM and 1000 nM (sheet 'Samples'), CATDS: 8.8291431205062498E-2): 406 nM

Compound: C[C@H]1CC[C@@H](C(=O)Nc2ccccc2)CN1c1cc(-c2ccc3c(N)n[nH]c3c2)nc(N)n1 [GSK2283293_KCGS]
- potency estimated from few doses (PIK3CB; [1]): 1130 nM

Compound: Cc1nn2c(=O)cc(N3CCOCC3)nc2n1Cc1cccc(Cl)c1Cl [GSK2342769A]
- potency estimated from few doses (PIK3C3; [1]): 8.1 nM
- potency estimated from few doses (PIK3CB; compound concentrations: 100 nM and 1000 nM (sheet 'Samples'), CATDS: 0.39167168284884402): 14.2 nM

Compound: COc1cccc(-n2ncc3c(N/N=C/c4cccc(F)c4)ncnc32)c1 [GW817394X]
- potency estimated from few doses (PIK3CA; [2]): 237 nM

Compound: O=c1cc(N2CCOCC2)nc2n(Cc3cccc(Cl)c3)ccn12 [GSK2296823A]
- potency estimated from few doses (PIK3C3; [1]): 667 nM
- potency estimated from few doses (PIK3CB; [1]): 30.5 nM

Compound: Cc1ccccc1Cn1ccn2c(=O)cc(N3CCOCC3)nc12 [GSK2269905A]
- potency estimated from few doses (PIK3CB; compound concentrations: 100 nM and 1000 nM (sheet 'Samples'), CATDS: 0.94535386241692498): 41.9 nM

Compound: CC(C)c1ccc(O)cc1Nc1ccnc2ccc(C(F)(F)F)cc12 [GW482059X]
- potency estimated from few doses (PIK3CA; compound concentrations: 100 nM and 1000 nM (sheet 'Samples'), CATDS: 0.44189081373448802): 239 nM

Compound: COc1ncc(-c2cc(-c3ncc(CN4C[C@@H](C)O[C@@H](C)C4)o3)c3cn[nH]c3c2)cc1NS(C)(=O)=O [GSK2292767]
- potency estimated from few doses (PIK3C3; compound concentrations: 100 nM and 1000 nM (sheet 'Samples'), CATDS: 0.16198268418526299): 70.7 nM
- potency estimated from few doses (PIK3CA; compound concentrations: 100 nM and 1000 nM (sheet 'Samples'), CATDS: 0.29964038012822602): 9.18 nM
- potency estimated from few doses (PIK3CB; compound concentrations: 100 nM and 1000 nM (sheet 'Samples'), CATDS: 0.10653178363766699): 335 nM

Compound: CN(C)CCOc1ccc(-c2cc(-c3ccc(Cl)c(O)c3)c(-c3ccncc3)[nH]2)cc1.CN(C)CCOc1ccc(-c2cc(-c3ccc(Cl)c(O)c3)c(-c3ccncc3)[nH]2)cc1.Cl.Cl [SB-684387-B]
- potency estimated from few doses (PIK3CA; compound concentrations: 100 nM and 1000 nM (sheet 'Samples'), CATDS: 0.97128160740856295): 16 nM

Compound: Cl.O=S1CCN(Cc2ccc(-c3ccc4ncnc(Nc5ccc(OCc6ccccc6)c(Cl)c5)c4c3)o2)CC1 [GW583373A]
- potency estimated from few doses (PIK3CA; [1]): 213 nM

Compound: Nc1ncnc2c1nc(-c1ccccc1)n2-c1ccccc1 [SKF-97293]
- potency estimated from few doses (PIK3CA; [2]): 284 nM

Compound: Cc1c(Cn2c(C)nn3c(=O)cc(N4CCO[C@H](C)C4)nc23)cccc1C(F)(F)F [GSK2373690A]
- potency estimated from few doses (PIK3CB; [1]): 6.1 nM

Compound: CSc1nn2c(=O)cc(N3CCOCC3)nc2n1Cc1cccc(Cl)c1Cl [GSK2347225A]
- potency estimated from few doses (PIK3C3; compound concentrations: 100 nM and 1000 nM (sheet 'Samples'), CATDS: 0.39036921617708198): 41 nM
- potency estimated from few doses (PIK3CB; compound concentrations: 100 nM and 1000 nM (sheet 'Samples'), CATDS: 0.69525432072765503): 11.5 nM

Compound: Cc1c(Cn2c(C)c(C)n3c(=O)cc(N4CCOCC4)nc23)cccc1C(F)(F)F [GSK2328680_KCGS]
- potency estimated from few doses (PIK3CB; [2]): 45.8 nM

Compound: O=c1cc(N2CCOCC2)nc2n(Cc3ccc(F)c(Cl)c3)ccn12 [GSK2297099A]
- potency estimated from few doses (PIK3C3; [1]): 912 nM
- potency estimated from few doses (PIK3CA; [1]): 186 nM
- potency estimated from few doses (PIK3CB; compound concentrations: 100 nM and 1000 nM (sheet 'Samples'), CATDS: 0.58054918147360901): 32.5 nM

Compound: O=C(NCCNc1ccnc(Nc2ccc(F)cc2)n1)Nc1ccccc1F [GSK1379880A]
- potency estimated from few doses (PIK3CA; compound concentrations: 100 nM and 1000 nM (sheet 'Samples'), CATDS: 0.78372192939813501): 233 nM

Compound: CCCNC(=O)Nc1ccc(N(C)c2ccnc(NC3CC3)n2)cc1 [GW818933X]
- potency estimated from few doses (TESK1; CATDS: 0.44455887865749399): 1860 nM

Compound: CC1=C(C(=O)Nc2ccc3[nH]ncc3c2)C(c2ccc(Cl)c(Cl)c2)CC(=O)N1 (centres unmarked) [GSK299115A]
- potency estimated from few doses (ROCK1): 112 nM
- potency estimated from few doses (ROCK2): 140 nM

Compound: N#Cc1ccc(C(=O)c2cnn(-c3ccc(F)cc3)c2N)cc1 [RO1153198-000]
- potency estimated from few doses (TESK1; CATDS: 0.53853377364092803): 1530 nM
